Records with an inconclusive call do not appear. The source made the active and inactive calls. Rule for the calls: active = hit-call score of the fitted dose curve at least 0.9, where 1 is the maximum; inconclusive = response in the unintended direction; inactive = score below 0.9.

Broadly, the AC50 is the concentration at which the activity in the assay is half-maximal.

For the experiment, the target named is Glucocorticoid receptor (Homo sapiens) (UniProt P04150). Description: NVS_NR_hGR: NovaScreen (NVS) Nuclear Receptor Binding Assay for human Glucocorticoid Receptor (GR) (AID 2283363). On the procedure: NVS_NR_hGR is a biochemical, single-readout assay that uses extracted gene-proteins in a cell-free assay. Measurements were taken 16 hours after chemical dosing in a 96-well plate.NVS_NR_hGR is one of one assay component(s) measured or calculated from the NVS_NR_hGR assay. It is designed to make measurements of radioligand binding, a form of binding reporter, as detected with scintillation counting signals by Filter-based radiodetection technology.Data from the assay component NVS_NR_hGR was analyzed into 1 assay endpoint. This assay endpoint, NVS_NR_hGR, was analyzed in the positive analysis fitting direction relative to DMSO as the negative control and baseline of activity. Using a type of binding reporter, loss-of-signal activity can be used to understand changes in the binding as they relate to the gene NR3C1. Furthermore, this assay endpoint can be referred to as a primary readout, because the performed assay has only produced 1 assay endpoint. To generalize the intended target to other relatable targets, this assay endpoint is annotated to the nuclear receptor intended target family, where the subfamily is steroidal.
Chain of Glucocorticoid receptor (Homo sapiens) (P04150 whole entry, looked up): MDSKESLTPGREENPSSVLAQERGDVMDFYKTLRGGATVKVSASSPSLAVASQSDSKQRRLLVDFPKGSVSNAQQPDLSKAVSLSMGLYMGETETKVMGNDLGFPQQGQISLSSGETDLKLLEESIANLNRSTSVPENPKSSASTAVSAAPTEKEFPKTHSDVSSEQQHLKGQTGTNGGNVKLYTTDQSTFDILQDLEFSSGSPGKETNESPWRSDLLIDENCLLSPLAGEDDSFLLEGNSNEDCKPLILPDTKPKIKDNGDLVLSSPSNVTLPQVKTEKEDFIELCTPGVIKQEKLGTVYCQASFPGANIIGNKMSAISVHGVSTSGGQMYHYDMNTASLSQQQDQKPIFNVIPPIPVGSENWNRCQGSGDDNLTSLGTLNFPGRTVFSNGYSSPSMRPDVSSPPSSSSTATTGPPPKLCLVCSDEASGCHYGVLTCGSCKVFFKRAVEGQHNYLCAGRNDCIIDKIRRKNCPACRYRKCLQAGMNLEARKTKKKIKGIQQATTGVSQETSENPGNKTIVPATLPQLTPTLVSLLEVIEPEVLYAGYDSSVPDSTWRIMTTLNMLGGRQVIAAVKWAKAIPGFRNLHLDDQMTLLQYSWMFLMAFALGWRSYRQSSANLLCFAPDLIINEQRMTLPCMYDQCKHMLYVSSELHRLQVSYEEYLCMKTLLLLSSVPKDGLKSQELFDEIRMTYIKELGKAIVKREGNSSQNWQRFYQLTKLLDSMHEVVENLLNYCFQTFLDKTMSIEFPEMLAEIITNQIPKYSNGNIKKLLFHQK
Binding assays used specific radioligands (tritiated, iodinated) with non-radioactive competitive displacement ligands in agonist or antagonist protocols (as indicated) and various reference compounds and inhibitors to titrate specific binding to receptors and transporters. Most enzyme assays (CYPs, kinases, phosphatases, proteases, HDACs) used recombinant protein and specific substrates (fluorescence mostly, some colorimetric and radioactive) and inhibitors, followed by a biochemical separation of substrate and product. All assays for the biochemical HTS were initially run in duplicate at a single concentration (10 uM for CYP450 assays and 25 uM for all others). […] Each assay was run with positive and negative controls, and concurrent controls on every plate. The follow-up (secondary) screen tested active chemical-pairs in concentration series, as well as a few additional assays not tested in the primary screen, some selected negative inactives, and several cases re-run in the concentration series for confirmatory purposes.
On to `CCCN(CCOc1c(Cl)cc(Cl)cc1Cl)C(=O)n1ccnc1`, for which the compound was classed as inactive. As for `COc1nn(CSP(=S)(OC)OC)c(=O)s1`, the call was inactive. With `O=S1OCC2C(CO1)C1(Cl)C(Cl)=C(Cl)C2(Cl)C1(Cl)Cl` (stereo unspecified), the AC50 was 2.29 µM (active). On to `O=C(O)COc1ccc(Cl)cc1Cl`, for which the compound was called inactive. Consider `O=[N+]([O-])/N=C1\NCCN1Cc1ccc(Cl)nc1`, for which the outcome was inactive.

Turning to `CC[C@H](C)[C@H]1O[C@]2(C=C[C@@H]1C)C[C@@H]1C[C@@H](C/C=C(\C)[C@@H](O[C@H]3C[C@H](OC)[C@@H](O[C@H]4C[C@H](OC)[C@@H](O)[C@H](C)O4)[C@H](C)O3)[C@@H](C)/C=C/C=C3\CO[C@@H]4[C@H](O)C(C)=C[C@@H](C(=O)O1)[C@]34O)O2` (tested in a mixture with another compound), the AC50 was 8.5 µM (active). Regarding `CC1(C)C(C=C(Cl)Cl)C1C(=O)OC(C#N)c1ccc(F)c(Oc2ccccc2)c1` (stereo unspecified), the AC50 is 7.25 µM (active).

Turning to `N#Cc1c(Cl)c(Cl)c(Cl)c(C#N)c1Cl`, the AC50 is 0.177 µM (active). Regarding `Oc1cc(Cl)ccc1Oc1ccc(Cl)cc1Cl`, the call was inactive. On the same count and under the same terms, for `O=[N+]([O-])c1c(Cl)c(Cl)c(Cl)c(Cl)c1Cl` the value was “inactive”; for `CCOc1nc(NC)nc(NC(=O)NS(=O)(=O)c2ccccc2C(=O)OC)n1`, “inactive”.

The record behind these values is PubChem BioAssay (EPA / NIEHS).
